Bioassay records from PubChem BioAssay.
Avidin fluor: compound fluoresces at 488/530 nm on avidin beads; compound fluorescence 488/530 nm, flow cytometry; stronger effect = higher value; fluorescence (KMESF) at 10 µM; hit rate 0.38% among 220,000; AID 1775; in the data active = fluorescence above about 47
HMGR II inh: E. faecalis class II HMG-CoA reductase inhibition. hit rate 0.41% among 190,000. purified E. faecalis HMGR, NADPH absorbance 340 nm kinetic. inhibition, % at 10 µM;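 active = inhibition above a set limit, the median over all tested compounds plus 3 SD, cut at about 9.5% in these data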;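 note: enzyme runs in reverse so mevalonate oxidation gives rising NADPH absorbance; 0% = complete reaction with DMSO and 100% = background rate lacking mevalonate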
GSH fluor: compound fluoresces at 488/530 nm on GSH beads; fluorescence (KMESF) at 10 µM; AID 1776; GSH beads flow cytometry, compound fluorescence 488/530 nm; stronger effect = higher value; hit rate 0.25% among 190,000; in the data active = fluorescence above about 89;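 note: glutathione beads carrying GST-tagged Bcl family fusion proteins plus one bare bead set; values are compound well signal with DMSO vehicle wells as background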
PGE2 EP2 inh: EP2 receptor (human) inhibition; AID 1422; C6 glioma cells expressing human EP2, cAMP TR-FRET; cells stimulated with saturating PGE2; P43116; inhibition, % at 25 µM; hit rate 0.52% among 260,000;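 active = percent inhibition above 40 after rounding to a whole number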;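 note: rat C6 glioma host cells with rolipram phosphodiesterase inhibitor present; the protocol text gives 20 µM as final concentration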
Target sequence (P43116 whole entry, looked up): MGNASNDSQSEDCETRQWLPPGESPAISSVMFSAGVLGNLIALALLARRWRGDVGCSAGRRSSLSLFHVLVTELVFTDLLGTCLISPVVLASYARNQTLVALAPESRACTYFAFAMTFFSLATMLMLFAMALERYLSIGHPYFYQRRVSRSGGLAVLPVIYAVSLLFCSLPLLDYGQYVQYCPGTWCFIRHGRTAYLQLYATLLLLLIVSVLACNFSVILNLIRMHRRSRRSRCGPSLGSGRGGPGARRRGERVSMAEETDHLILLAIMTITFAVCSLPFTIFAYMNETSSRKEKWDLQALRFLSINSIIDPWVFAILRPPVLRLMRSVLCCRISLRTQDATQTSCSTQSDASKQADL
EP2 mod: modulators of human EP2 prostaglandin E2 receptor | induction, % at 25 µM | P43116 | AID 940 | hit rate 0.83% among 260,000 | EP2-expressing cells, cAMP HTRF FRET, PGE2 co-stimulation;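 active = compounds whose cAMP rise, as percent of the full-agonist control response, exceeds 60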;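 note: rat C6 glioma line stably carrying human EP2 under a CMV promoter; the protocol text gives 20 µM as final concentration; 100% = response of wells given 1 µM PGE2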
Numbers without * were called inactive; · = not tested or not shown; ! = repeats disagree. Most compounds without a hit are left out; they make up all but 2.1% or so of the library.

SMILES | Avidin fluor | HMGR II inh | GSH fluor | PGE2 EP2 inh | EP2 mod
BrCC1C[n+]2c(SCc3ccccc3)nc3sc4c(c3c2O1)CCCC4 (stereo unspecified) | 117* | · | · | 11.5 | -30.0
CC1=C2C(=O)[C@H]3[C@@H](CC=C4C[C@@H](O)CC[C@@]43C)[C@@H]2CC[C@@]12O[C@@H]1C[C@H](C)CN[C@H]1[C@@H]2C | · | · | · | 41.0* | 18.5
Cn1ccnc1C1(O)CC2CCC(C1)N2CC(=O)NCCc1ccccc1 (stereo unspecified) | · | · | · | · | 37.2
CCCCN1C(=O)/C(=C/C=C/c2ccco2)C(=O)NC1=S | 15 | -1.3 | 12 | 9.5 | 6.8
C[C@@H]1[C@H]2C=C[C@@H]1[C@H](c1c3ccc(=O)c(O)c-3oc3c(O)c(O)ccc13)[C@@H]2C(=O)O | · | · | · | 44.6* | -10.1
CC1=NN(c2ccccc2)C(=O)/C1=C/c1c(O)[nH]c(=O)[nH]c1=O | 5 | 5.0 | 26 | 3.0 | 2.0
COc1cc2c3cc1Oc1cc(ccc1O)C[C@@H]1c4c(cc(OC)c(O)c4Oc4ccc(cc4)C[C@H]3N(C)CC2)CCN1C | 10 | -0.8 | 21 | 18.2 | -18.3
Cc1ccccc1-n1c(O)c(/C=N/N2CCOCC2)c(=O)[nH]c1=S | 78* | -2.7 | 18 | 6.2 | 3.6
Cn1ccnc1C1(O)CC2CCC(C1)N2CC(=O)NCC1CCCO1 (stereo unspecified) | · | · | · | · | 16.6
CN(C)CCN=Cc1c(O)n(-c2cccc(C(F)(F)F)c2)c(=O)[nH]c1=O | 10 | -2.2 | 266* | 11.5 | -3.2
CC12CCC(=O)C=C1CCC1C2CCC2(C)C(O)CCC12 (stereo unspecified) | 19 | 0.4 | 32 | 10.0 | 3.8
CC1(C)CSC(Nc2ccc(F)c(Cl)c2)=N1 | 7 | 0.6 | 253* | 6.3 | -13.7
CC[C@H]1CN2CCc3cc(OC)c(OC)cc3[C@@H]2C[C@@H]1C[C@H]1NCCc2c1[nH]c1ccc(O)cc21 | · | · | · | 61.4* | -25.0
O=C1NC(=O)N(CC2CCCO2)C(=O)/C1=C/c1cccs1 (stereo unspecified) | 75* | · | · | 13.8 | -105.9
O=c1[nH]c(O)c(/C=C2\C=NN=C2c2ccccc2)c(=O)[nH]1 | 5 | 0.0 | 266* | 8.7 | 24.6
Cc1cc(C)cc(N2C(=O)NC(=O)/C(=C\C=C\c3ccco3)C2=O)c1 | 11 | -4.7 | 8 | 87.4* | -81.1
OCC[n+]1c2ccccc2nc2ccc(N3CCOCC3)cc21 | 9 | · | · | 100.8* | -116.9
Cc1ccc(N2C(=O)NC(=O)/C(=C/C=C/c3ccco3)C2=O)cc1 | 23 | -7.8 | 10 | 114.4* | -10.8
COc1ccc(OC)c(-n2c(O)c(C=Nc3c(C)n(C)n(-c4ccccc4)c3=O)c(=O)[nH]c2=O)c1 | 4 | -3.8 | 24 | 5.8 | 39.8
CC(C)(C)C(=O)c1cn(Cc2ccc(C#N)cc2)c2ccccc12 | · | · | · | 8.7 | 15.7
CN(C)CCN(C(=O)Cc1csc(-c2ccccc2F)n1)C1CCCCC1 | · | · | · | 6.1 | -74.5
COc1cccc(CN2CCN(C(=O)COc3ccccc3)[C@@H](C)C2)c1 | · | · | · | · | -93.1
Cc1ccc(C=C2C(=O)NC(=S)NC2=O)o1 | · | · | · | 114.0* | -105.5
CCOc1nc(NCc2ccco2)nc(N2CC3CC(C2)c2cccc(=O)n2C3)n1 (stereo unspecified) | · | · | · | 4.0 | -36.6
CC1CCC(NCC(O)c2ccccc2)CC1 (stereo unspecified) | 17 | 0.4 | 33 | 13.2 | -6.4
SMILES | Avidin fluor | HMGR II inh | GSH fluor | PGE2 EP2 inh | EP2 mod
S=C1CN=C(c2ccccc2Cl)c2cc(Cl)ccc2N1 | 5 | -0.6 | 119* | · | 19.0
C=CCn1c(O)c(C(C)=NCCc2ccccc2)c(=O)[nH]c1=O | 51* | -3.9 | 24 | 6.8 | -0.5
C[C@]12CC[C@H](O)CC1=CC[C@@H]1[C@@H]2CC[C@@]2(C)[C@H]1CC[C@]2(C)O | · | · | · | 14.9 | ·
CCC(CC)N1CCN(Cc2cc(OC)c(OC)c(OC)c2)CC1 | · | · | · | 3.9 | -28.3
CC1CCN(C2CCNCC2)CC1 | · | · | · | 3.7 | -31.4
NC(Cc1ccccc1)c1ccc2c(c1)OCCO2 (stereo unspecified) | · | · | · | 11.5 | -68.9
Cc1oc2c(c1CC(=O)N(CCN(C)C)Cc1ccc(F)cc1)C(=O)CC(C)(C)C2 | · | · | · | 10.8 | -60.2
O=C(O)[C@@H](O)[C@@H](O)[C@@H]1[O][Sb][O][C@@H]1CO | · | · | · | 51.0* | 10.1
Cc1cc(C)c(O)c(CN2C3CCC2CC(O)(c2ccccc2F)C3)c1 (stereo unspecified) | · | · | · | 4.2 | 4.2
COc1cccc(C2(O)CCN(CCNC(=O)c3cc(F)cc(F)c3)CC2)c1 | · | · | · | 12.0 | -16.4
C[C@]12C=CC(=O)C=C1CCC1C2CC[C@]2(C)C(=O)CCC12 (stereo partly specified) | · | · | · | 11.8 | 19.4
Cn1ccnc1C1(O)CC2CCC(C1)N2CC(C)(C)CN1CCOCC1 (stereo unspecified) | · | · | · | 1.6 | -9.3
CCOC(=O)C1(c2ccccc2)CCN(Cc2cccc(C(=O)O)c2)CC1 | 8 | -10.1 | 21 | 25.4 | 18.0
COc1ccc(CC(=O)N(CCN(C)C)C2CCN(C)CC2)cc1C | · | · | · | 5.5 | -27.1
O=C1CN=C(c2ccccc2)c2cc(Br)ccc2N1Cc1cc(=O)n2ccccc2n1 | 23 | -1.9 | 184* | 6.0 | 16.6
CCOC(=O)C1(c2ccccc2)CCN(CC(=O)Nc2cccc3ccccc23)CC1 | 4 | -1.8 | 21 | 5.8 | 63.1*
c1ccc(CCNCc2c[nH]c3ccccc23)cc1 | · | · | · | 7.2 | -89.0
Brc1ccc(CN2CCNCC2)s1 | 8 | -0.8 | 269* | 13.9 | 15.7
CCN(CC)c1ccc(/C=C2/C(=O)NC(=O)N(CC3CCCO3)C2=O)cc1 (stereo unspecified) | 8 | -5.2 | 14 | 28.1 | -26.6
N#CC1=C(S)N(c2ccccc2)C(c2cccnc2)NC1=O (stereo unspecified) | · | · | · | 9.2 | -21.9
C[C@]12Cc3cnc(-c4ccccc4)nc3C[C@@H]1CC[C@H]1[C@H]2CC[C@@]2(C)[C@H]1CC[C@]2(C)O | · | · | · | 48.8* | -0.5
COC(=O)[C@@H]1C(=O)[C@H](C(=O)OC)[C@@H]2CC[C@H]1N2C | · | · | · | 42.9* | 44.6
CC1=CC(=O)c2c(O)cccc2C1=O | · | · | · | 79.1* | -33.6
C[C@@]12CC[C@@H]3[C@H](CCC4=CC(=O)CC[C@H]43)[C@H]1CC[C@H]2OC1(O)C(=O)c2ccccc2C1=O | · | · | · | 64.2* | -40.0
CN(CCC(=O)O)C1=Nc2ccc(Cl)cc2C(c2ccccc2)=[N+]([O-])C1 | · | · | · | 49.8* | 13.9
O=C(C1CC1)N1CCCc2cc(C(O)CN3CC=C(c4ccc(F)cc4)CC3)ccc21 (stereo unspecified) | · | · | · | 4.6 | -88.4
CCC(C)N1CCN(Cc2cc(OC)c(OC)cc2OC)CC1 (stereo unspecified) | · | · | · | 8.8 | -46.7
O=P(O)(OP(=O)(O)c1ccccc1)c1ccccc1 (tested in a mixture with another compound) | · | · | · | 48.5* | 33.5
